PubChem BioAssay (Tox21)
Values joined by “and” are separate entries in the source; they are usually repeats but may differ in a detail not shown here. Equal values may be shown once. Inconclusive results are not listed. Where a call stands in place of a potency, no number is given. A structure can be active in one record and inactive in another. Active and inactive are the calls of the source. Calls follow the shape of the full dose curve.

Legend:
[1] = molecular target: Acetylcholinesterase (Homo sapiens) (UniProt P22303); test: Acetylcholinesterase (AChE) small molecule antagonists: colormetric cell-based qHTS assay (AID 1347395); also: nearly all actives have a fitted effect of over 30% in size; also: potency is read from the fitted curve at half-maximal effect
Chain of Acetylcholinesterase (Homo sapiens) (P22303 whole entry, looked up): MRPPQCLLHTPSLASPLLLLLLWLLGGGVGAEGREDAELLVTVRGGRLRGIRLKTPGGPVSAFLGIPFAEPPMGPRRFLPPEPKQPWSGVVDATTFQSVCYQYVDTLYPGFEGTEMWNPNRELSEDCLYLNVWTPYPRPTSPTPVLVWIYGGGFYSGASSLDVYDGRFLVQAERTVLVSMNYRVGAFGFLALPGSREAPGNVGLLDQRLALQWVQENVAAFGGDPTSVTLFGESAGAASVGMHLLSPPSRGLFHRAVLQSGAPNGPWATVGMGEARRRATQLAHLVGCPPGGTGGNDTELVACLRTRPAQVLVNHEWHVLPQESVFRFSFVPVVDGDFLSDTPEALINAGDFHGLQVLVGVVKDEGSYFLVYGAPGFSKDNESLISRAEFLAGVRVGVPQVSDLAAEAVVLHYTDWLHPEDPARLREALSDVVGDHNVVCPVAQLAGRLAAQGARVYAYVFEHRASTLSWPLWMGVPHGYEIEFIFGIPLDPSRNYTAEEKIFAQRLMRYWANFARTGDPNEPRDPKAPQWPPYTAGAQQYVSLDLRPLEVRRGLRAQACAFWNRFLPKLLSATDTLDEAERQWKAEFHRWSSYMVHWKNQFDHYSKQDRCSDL
In short: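 Homogeneous whole-cell format. SH-SY5Y cells seeded overnight, dosed with compound (30 min, 37 C, 5% CO2), then given DTNB/acetylthiocholine cocktail for 90 min at 37 C; colorimetric signal.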

[2] = molecular target: Acetylcholinesterase (Homo sapiens) (UniProt P22303); test: Acetylcholinesterase (AChE) small molecule antagonists: enzyme-based qHTS assay (AID 1347397); conditions: Potency: AChE enzyme activity inhibition; outcome: AChE enzyme activity inhibition; also: nearly all actives have a fitted effect of over 55% in size; also: potency is read from the fitted curve at half-maximal effect
In short: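 rhAChE 50 mU/mL (dispensed) + cpd or DMSO, 30 min RT; add DTNB/acetylthiocholine cocktail, 10 min RT; colorimetric thiocholine readout. qHTS, 1536-well format.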

[3] = molecular target: Acetylcholinesterase (Homo sapiens) (UniProt P22303); test: Acetylcholinesterase (AChE) small molecule antagonists: fluorescence cell-based qHTS assay (AID 1347398); conditions: Potency: AChE activity; outcome: AChE activity; also: nearly all actives have a fitted effect of over 50% in size; also: potency is read from the fitted curve at half-maximal effect
In short: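 Read-out is Thiolite Green fluorescence at Ex/Em = 490/520 nm, formed by reaction with thiocholine released when cellular AChE in SH-SY5Y cells hydrolyzes acetylthiocholine. Compounds were preincubated 30 min at 37 C before substrate.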

[4] = molecular target: Acetylcholinesterase (Homo sapiens) (UniProt P22303); test: Acetylcholinesterase (AChE) small molecule antagonists: enzyme-based qHTS assay with human liver microsomes (AID 1347399); conditions: Potency: qHTS inhibition; outcome: qHTS inhibition; also: nearly all actives have a fitted effect of over 60% in size
In short: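 Recombinant human AChE (50 mU/mL in the enzyme mix) and human liver microsomes (0.25 mg/mL final) were preincubated with compound and NADPH (0.25 mg/mL final) for 30 min at 37 C. Acetylthiocholine/DTNB was then added; thiocholine was read colorimetrically after 10 min at room temperature.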

Row | SMILES | Potency [1] | Potency [2] | Potency [3] | Potency [4] | activity, negative = inhibition [1] | activity change, negative = inhibition [2] | activity change, negative = inhibition [3] | activity change, negative = inhibition [4]
1 | OCc1c2ccccc2cc2ccccc12 | inactive | inactive | inactive | inactive | – | – | – | –
2 | CCn1cc(C(=O)O)c(=O)c2cc(F)c(N3CCNCC3)nc21 | inactive | inactive | inactive | inactive | – | – | – | –
3 | O=C1c2ccccc2Cc2ccccc21 | inactive | inactive | inactive | inactive | – | – | – | –
4 | Cc1sccc1Br | inactive | inactive | inactive | inactive | – | – | – | –
5 | Nc1cc(S(=O)(=O)O)ccc1S(=O)(=O)O | inactive | inactive | inactive | inactive | – | – | – | –
6 | C=CC(C)(O)CCC=C(C)C (stereo not given) | inactive | inactive | inactive | inactive | – | – | – | –
7 | CC1=C(C=O)C(C)(C)CCC1 | inactive | inactive | inactive | inactive | – | – | – | –
8 | O=C(O)CCNC(=O)c1ccc(N=Nc2ccc(O)c(C(=O)O)c2)cc1 | inactive | inactive | inactive | inactive | – | – | – | –
9 | CCN(CC)CCOC(=O)C(c1ccccc1)C1CCCCC1 (stereo not given) | inactive | inactive | inactive | inactive | – | – | – | –
10 | O=Nc1ccc(NO)cc1 | inactive | inactive | inactive | inactive | – | – | – | –
11 | CN[C@@H]1[C@H](O)[C@H](NC)[C@H]2O[C@@]3(O)C(=O)C[C@@H](C)O[C@H]3O[C@@H]2[C@H]1O | inactive | inactive | inactive | inactive | – | – | – | –
12 | O=C(O)c1cc(N=Nc2ccc(S(=O)(=O)Nc3ccccn3)cc2)ccc1O | inactive | inactive | inactive | inactive | – | – | – | –
13 | Cc1ccc2ccccc2c1[N+](=O)[O-] | inactive | inactive | inactive | inactive | – | – | – | –
14 | Cc1cc(=O)oc2cc(O)ccc12 | inactive | inactive | inactive | inactive | – | – | – | –
15 | CCCCOCC(C)O (stereo not given) | inactive | inactive | inactive | inactive | – | – | – | –
16 | O=C(O)c1cc(Cl)cc(Cl)c1O | inactive | inactive | inactive | inactive | – | – | – | –
17 | COc1ccc2c(c1)CCCC2=O | inactive | inactive | inactive | inactive | – | – | – | –
18 | O=c1cc[nH]c(=S)[nH]1 | inactive | inactive | inactive | inactive | – | – | – | –
19 | COC(=O)c1sccc1S(N)(=O)=O | inactive | inactive | inactive | inactive | – | – | – | –
20 | O=C1CCC(=O)O1 | inactive | inactive | inactive | inactive | – | – | – | –

Row | SMILES | Potency [1] | Potency [2] | Potency [3] | Potency [4] | activity, negative = inhibition [1] | activity change, negative = inhibition [2] | activity change, negative = inhibition [3] | activity change, negative = inhibition [4]
21 | CC(=O)c1ccc2ccccc2c1 | inactive | inactive | inactive | inactive | – | – | – | –
22 | CCN(Cc1c(F)cccc1Cl)c1c([N+](=O)[O-])cc(C(F)(F)F)cc1[N+](=O)[O-] | inactive | inactive | inactive | inactive | – | – | – | –
23 | Cc1c(F)c(N2CCNC(C)C2)cc2c1c(=O)c(C(=O)O)cn2C1CC1 (stereo not given) | inactive | inactive | inactive | inactive | – | – | – | –
24 | CCCOC(=O)c1cc(O)c(O)c(O)c1 | inactive | inactive | inactive | inactive | – | – | – | –
25 | CC(=O)c1ccc(O)c(C(N)=O)c1 | inactive | inactive | inactive | inactive | – | – | – | –
26 | CCCCCOC(C)=O | 32.1 µM (active) and inactive | inactive | inactive | inactive | – | – | – | –
27 | C=CCOC(=O)CCC1CCCCC1 | inactive | inactive | inactive | inactive | – | – | – | –
28 | O=C(O)Cn1cnnn1 | inactive | inactive | inactive | inactive | – | – | – | –
29 | COC(=O)Nc1ccc(Cl)c(Cl)c1 | inactive | inactive | inactive | inactive | – | – | – | –
30 | CCCCCCCCN(C)C | inactive | inactive | inactive | inactive | – | – | – | –
31 | CCn1cc(C(=O)O)c(=O)c2cc(F)c(N3CCN(C)CC3)cc21 | – | – | – | – | 2.04% [at 23.6 µM] (inactive) | -0.504% [at 23.6 µM] (inactive) | 2.98% [at 23.8 µM] (inactive) | -0.336% [at 23.6 µM] (inactive)
32 | NC(N)=NC(=O)c1nc(Cl)c(N)nc1N | 35.8 µM (active) and 32.9 µM (active) and 27.5 µM (active) | inactive | 12.7 µM (active) and 32.9 µM (active) | inactive | – | – | – | –
33 | CCCCCCS | inactive | inactive | inactive | inactive | – | – | – | –
34 | C1CCCCC1 | inactive | inactive | inactive | inactive | – | – | – | –
35 | CC(C)C(=O)Nc1cccc(C(F)(F)F)c1 | inactive | inactive | inactive | inactive | – | – | – | –
36 | O=Cc1ccc(CO)o1 | inactive | inactive | inactive | inactive | – | – | – | –
37 | CCC(C)N (stereo not given) | inactive | inactive | inactive | inactive | – | – | – | –
38 | OCC(O)CN1CCN(c2ccccc2)CC1 (stereo not given) | inactive | inactive | inactive | inactive | – | – | – | –
39 | CCCCCCCCCCCCCCCCCBr | – | – | – | – | 0.585% [at 23.6 µM] (inactive) | 1.09% [at 23.6 µM] (inactive) | -1.4% [at 23.8 µM] (inactive) | -2.26% [at 23.6 µM] (inactive)
40 | CCCCC(O)/C=C(C)/C=C/C=C/C(=O)N1CCCC1=O (stereo not given) | inactive | inactive | inactive | inactive | – | – | – | –

Row | SMILES | Potency [1] | Potency [2] | Potency [3] | Potency [4] | activity, negative = inhibition [1] | activity change, negative = inhibition [2] | activity change, negative = inhibition [3] | activity change, negative = inhibition [4]
41 | NS(=O)(=O)O | inactive | inactive | inactive | inactive | – | – | – | –
42 | CNC(=S)N(C)C | inactive | 63.9 µM (active) and inactive | 32 µM (active) and inactive | inactive | – | – | – | –
43 | O=C(c1ccccc1)c1ccc(O)cc1O | inactive | inactive | inactive | inactive | – | – | – | –
44 | COC(=O)C1=C(C)NC(C)=C(C(=O)OCC(C)=O)C1c1ccccc1[N+](=O)[O-] (stereo not given) | inactive | inactive | inactive | inactive | – | – | – | –
45 | O=C(O)CCCCCCCCCCCC(=O)O | inactive | inactive | inactive | inactive | – | – | – | –
46 | CCCOC(=O)C(C)O (stereo not given) | inactive | inactive | inactive | inactive | – | – | – | –
47 | CC/C=C\CCOC(=O)c1ccccc1O | inactive | inactive | inactive | inactive | – | – | – | –
48 | CC1=C(C(=O)O)N2C(=O)[C@@H](NC(=O)[C@H](N)C3=CCC=CC3)[C@H]2SC1 | inactive | inactive | inactive | inactive | – | – | – | –
49 | Cc1nnc(C(=O)NC(C)(C)c2nc(C(=O)NCc3ccc(F)cc3)c(O)c(=O)n2C)o1 | inactive | inactive | inactive | inactive | – | – | – | –
50 | CC1=NN(c2cc(Cl)c(S(=O)(=O)O)cc2Cl)C(=O)C1N=Nc1ccc(S(=O)(=O)O)cc1 (stereo not given) | inactive | inactive | inactive | inactive | – | – | – | –
51 | O=c1cc[nH]cc1 | inactive | inactive | inactive | inactive | – | – | – | –
52 | Cc1c(Cl)cccc1Cl | inactive | inactive | inactive | inactive | – | – | – | –
53 | CN(CCOc1ccc(CC2SC(=O)NC2=O)cc1)c1ccccn1 (stereo not given) | inactive | inactive | inactive | inactive | – | – | – | –
54 | O=C1O[C@H]([C@H](O)CO)C(O)=C1O | inactive | inactive | inactive | inactive | – | – | – | –
55 | NC(CO)C(=O)NNCc1ccc(O)c(O)c1O (stereo not given) | inactive | inactive | inactive | inactive | – | – | – | –
56 | C=Cc1cccc(C)c1 | inactive | inactive | inactive | inactive | – | – | – | –
57 | C[C@]12CCC(=O)C=C1CC[C@@H]1[C@@H]2C(=O)C[C@@]2(C)[C@H]1CC[C@]2(O)C(=O)CO | inactive | inactive | inactive | inactive | – | – | – | –
58 | O=C(O)CNC(=O)c1ccc(CO)o1 | inactive | inactive | inactive | inactive | – | – | – | –
59 | c1cnc2c(n1)CCCC2 | inactive | inactive | inactive | inactive | – | – | – | –
60 | c1ccc2cnncc2c1 | inactive | inactive | inactive | inactive | – | – | – | –
